Assay results taken from PubChem BioAssay (NCATS).
Inconclusive results are not listed. Where a call stands in place of a potency, no number is given. Activity calls are given as the source filed them. Calls come from the whole dose curve; as a rule, active = well fitted inhibition curve with a large enough effect; inconclusive = small, poorly fitted or top-dose-only effect; inactive = flat fitted curve, though single readings scatter.

Experiments:
Assay in all cases: qHTS profiling for inhibitors of Plasmodium falciparum proliferation (AID 504749); note: nearly all actives have a fitted effect of over 60% in size
Conditions in all cases: P. falciparum in erythrocytes, SYBR Green DNA, 72 h; series mostly up to 28.7 µM
JCK = test system: JCK
In short: (§1)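 Infected RBCs, 0.3% parasitemia/2.5% Hct final; cpd 72 h, 37 C, 5% CO2; lysis buffer with saponin/triton/SYBR Green I, o/n RT dark; FI 485/535; norm. to artemisinin (0.29 uM) and DMSO.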

N140 = test system: N140
In short: as §1

P93_24 = test system: P93_24
In short: as §1

P94_40 = test system: P94_40
In short: as §1

PAD = test system: PAD
In short: as §1

PC15 = test system: PC15
In short: as §1

PC26 = test system: PC26
In short: as §1

PC49 = test system: PC49
In short: as §1

SC27B = test system: SC27B
In short: as §1

TAB109 = test system: TAB109
In short: as §1
Potency is the fitted concentration of half-maximal effect.

| SMILES | Potency (JCK) | Potency (N140) | Potency (P93_24) | Potency (P94_40) | Potency (PAD) | Potency (PC15) | Potency (PC26) | Potency (PC49) | Potency (SC27B) | Potency (TAB109) |
| --- | --- | --- | --- | --- | --- | --- | --- | --- | --- | --- |
| Cc1ccc(Cl)c(O)c1 | inactive | inactive | inactive | inactive | inactive | inactive | inactive | inactive | inactive | inactive |
| CC(C)NC(C)Cc1ccc(I)cc1 (stereo not drawn) | inactive | inactive | inactive | inactive | inactive | inactive |  | inactive | inactive | inactive |
| CCCN1CCC[C@H](c2cccc(O)c2)C1 | inactive | inactive | inactive | inactive | inactive | inactive | inactive | inactive | inactive | inactive |
| CC[N+]1(CCOC(=O)C(O)(c2ccccc2)c2ccccc2)CCCCC1 | inactive | inactive |  | inactive | inactive | inactive | inactive | inactive | inactive |  |
| C#CC1(O)CCC2C3CCC4=CC(=O)CCC4(C)C3CCC21C (stereo not drawn) | inactive | inactive | inactive | inactive | inactive | inactive | inactive | inactive | inactive | inactive |
| CC(=O)[O][Hg][c]1ccccc1 | 3.98 µM (active) | 3.55 µM (active) | 5.01 µM (active) | 3.55 µM (active) | 6.31 µM (active) | 3.55 µM (active) | 6.75 µM (active) | 2 µM (active) | 4.47 µM (active) | 4.47 µM (active) |
| COC(=O)c1cncn1C(C)c1ccccc1 (stereo not drawn) |  |  |  |  |  |  | inactive |  |  |  |
| COC(=O)[C@@H](N)CCCN=C(N)N[N+](=O)[O-] | inactive | inactive | inactive | inactive | inactive | inactive | inactive | inactive | inactive | inactive |
| c1ccc(C2(c3ccccc3)CC2C2=NCCN2)cc1 (stereo not drawn) | inactive | inactive | inactive | inactive | inactive | 5.62 µM (active) | inactive | inactive | inactive | inactive |
| C=CCN1CC[C@]23CCCCC2[C@H]1Cc1ccc(O)cc13 (stereo partly drawn) | inactive | inactive | inactive | inactive | inactive |  | inactive | inactive | inactive | inactive |
| C[C@]12CCC(=O)C(O)=C1CC[C@@H]1[C@H]3CCC(=O)[C@@]3(C)CC[C@@H]12 | inactive |  |  |  | inactive | inactive | inactive | inactive |  |  |
| CN[C@@H]1C[C@@H](c2ccc(Cl)c(Cl)c2)c2ccccc21 | inactive |  |  |  |  |  |  |  |  |  |
| CCCCc1ccc(C(=O)O)nc1 | inactive | inactive | inactive | inactive | inactive | inactive | inactive | inactive | inactive | inactive |
| CN1C2CCC1CC(OC(=O)c1cc(Cl)cc(Cl)c1)C2 (stereo not drawn) | inactive | inactive | inactive | inactive | inactive | inactive | inactive | inactive | inactive | inactive |
| COC(C)(C)CCCC(C)C/C=C/C(C)=C/C(=O)OC(C)C (stereo not drawn) |  |  | 8.91 µM (active) |  |  |  |  |  | inactive | inactive |
| O=[N+]([O-])c1ccc([As](=O)(O)O)cc1 |  | 4.47 µM (active) | 5.01 µM (active) | 7.08 µM (active) | 7.94 µM (active) |  | 13.5 µM (active) |  | 4.47 µM (active) | 6.31 µM (active) |
| O=C(O)C(Cl)Cl | inactive | inactive | inactive | inactive | inactive | inactive | inactive | inactive | inactive | inactive |
| O=C(O)COc1ccccc1 | inactive | inactive | inactive | inactive | inactive | inactive | inactive | inactive | inactive | inactive |
| C1CCC(NC2CCCCC2)CC1 | inactive | inactive | inactive | inactive | inactive | inactive | inactive | inactive | inactive | inactive |
| NC1=NC(=O)N2CC12 (stereo not drawn) | inactive | inactive |  |  |  | inactive |  | inactive | inactive |  |
| CN(C)[C@@H]1C(=O)C(C(N)=O)=C(O)[C@@]2(O)C(=O)C3=C(O)c4c(O)cccc4[C@@](C)(O)[C@H]3[C@H](O)[C@@H]12 | inactive |  |  |  |  | inactive | inactive | inactive | inactive |  |
| Cc1cc(O)ccc1Cl | inactive | inactive | inactive |  | inactive | inactive | inactive | inactive | inactive | inactive |
| CC(=O)OCC1=C(C(=O)O)N2C(=O)[C@@H](N)[C@@H]2SC1 | inactive |  |  |  |  | inactive | inactive | inactive |  |  |
| CCCCCCCCCCCCCCCC[N+](C)(C)C |  |  |  |  |  |  |  | inactive | 12.6 µM (active) |  |
| CCCCCCCCCC(CC)c1ccc(S(=O)(=O)O)cc1 (stereo not drawn) | inactive | inactive | inactive | inactive | inactive | inactive | inactive | inactive | inactive | inactive |
| NC(=O)CN1CC(O)CC1=O (stereo not drawn) | inactive | inactive | inactive | inactive | inactive | inactive | inactive | inactive | inactive | inactive |
